The full list was thinned out, with hits kept by preference.
FECH block = inhibitors of human ferrochelatase, primary screen, biochemical, purified FECH, Ni-mesoporphyrin absorbance | Ni-mesoporphyrin absorbance 550 nm | calls only at 10 µM (by protocol) | hit rate 3.3% among 20,000 | AID 1671448, 2021 | Ferrochelatase, mitochondrial (Homo sapiens), P22830;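 active = enzyme reaction rate more than 3 SD below the solvent-only control wells on the same plate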;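 note: lower slope than DMSO wells means FECH inhibition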
Target sequence (P22830 whole entry, looked up): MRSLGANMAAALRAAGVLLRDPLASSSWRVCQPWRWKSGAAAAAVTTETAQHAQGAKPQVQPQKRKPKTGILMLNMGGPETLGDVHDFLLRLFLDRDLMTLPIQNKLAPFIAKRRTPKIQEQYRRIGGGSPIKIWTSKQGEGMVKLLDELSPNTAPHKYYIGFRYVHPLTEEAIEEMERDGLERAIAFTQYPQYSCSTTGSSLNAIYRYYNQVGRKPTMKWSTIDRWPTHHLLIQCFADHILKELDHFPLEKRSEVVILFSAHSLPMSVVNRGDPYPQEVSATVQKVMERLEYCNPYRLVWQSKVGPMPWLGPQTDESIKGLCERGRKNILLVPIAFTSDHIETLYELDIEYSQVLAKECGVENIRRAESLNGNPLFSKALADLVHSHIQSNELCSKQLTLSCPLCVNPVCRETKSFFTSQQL
* marks the source's active call; other numbers are inactive results.

How did CCCn1cnnc1CNC(=O)C1CC(=O)N(Cc2ccc(C)cc2)C1 (stereo not drawn) do in these assays?
FECH block: inactive

How did Cc1ccc(S(=O)(=O)Nc2nc3n(n2)C(c2ccccc2)C=C(c2ccc(Cl)cc2)N3)cc1 (stereo not drawn) do in these assays?
FECH block: inactive

What do the screens show for `CNC(=O)c1ccc(Cn2c(=O)c3cc(OC)c(OC)cc3n(CC(=O)N3CCC(C)CC3)c2=O)cc1`?
FECH block: active

How did Cc1nc2c(c(NCCc3csc(-c4cccnc4)n3)n1)CCNC2 do in these assays?
FECH block: inactive

Results for CCc1ccc(CN(CC)C2CCS(=O)(=O)C2)nc1 (stereo not drawn) ?
FECH block: inactive

What do the screens show for `CNC(=O)c1ccc(Cn2c(=O)c3cc(OC)c(OC)cc3n(CC(=O)N3CCCCC3C)c2=O)cc1` (stereo not drawn)?
FECH block: inactive

Results for Cc1ccccc1C1(O)CCN(C2CCN(C(=O)c3ccncc3)CC2)C1 (stereo not drawn) ?
FECH block: inactive

Results for COC(=O)c1ccc(CNC(=O)CN2[C@@H]3CC[C@H]2CC(O)C3)o1 (stereo partly drawn) ?
FECH block: inactive

How did CC(C)n1ccnc1CN1CCC(C(=O)N2CCOCC2)CC1 do in these assays?
FECH block: inactive

How did O=c1c2c(nc3nc(CNc4ccc(F)cc4)[nH]n13)CCC2 do in these assays?
FECH block: active

What do the screens show for `FC(F)(F)c1ccc(-c2ccnc3[nH]ccc23)nc1`?
FECH block: inactive

How did CCc1ncc2c(n1)CN(C(=O)c1c(-c3ccccc3)ccnc1C)C2 do in these assays?
FECH block: inactive

Results for CSc1ccc(-c2nc(CN3CCn4nc(C)cc4C3)c(C)o2)cc1 ?
FECH block: inactive

Results for Cc1ccc(F)cc1NC(=O)CNCc1cn[nH]c1-c1ccc(F)cc1 ?
FECH block: inactive

How did CSc1nnc(CC2CCN(C/C=C/c3ccco3)CC2)n1C do in these assays?
FECH block: inactive

How did O=C(NCCn1c(-c2ccncc2)nc2cccnc21)Nc1ccccc1Br do in these assays?
FECH block: inactive

Results for Cc1cc(Cl)ccc1Nc1c(-c2ccc3c(c2)CCCC3)c(=O)c1=O ?
FECH block: inactive

How did COc1ccccc1CNC(=O)CN(C)Cc1ncc(C)[nH]1 do in these assays?
FECH block: inactive

How did Cc1ccc(CN2c3ccccc3-c3nc(SCC(=O)Nc4ccc(C)c(Cl)c4)ncc3S2(=O)=O)cc1 do in these assays?
FECH block: inactive

How did O=C(CCN1CCCC(Cc2cccnc2)C1)Nc1nnc(C2CC2)s1 (stereo not drawn) do in these assays?
FECH block: inactive

What do the screens show for `Cc1cccc(CN2CCN(CC(=O)Nc3c(C)cccc3C)S2(=O)=O)c1`?
FECH block: inactive

Results for CC(NC(=O)CSC12CC3CC(CC(C3)C1)C2)C(=O)N(C)C (stereo not drawn) ?
FECH block: inactive

How did COc1ccc(OC)c(CNC(=O)CN2C(=O)c3cccnc3Sc3ccccc32)c1 do in these assays?
FECH block: active

Results for CC(C)(C)c1ccc(-c2nc3nc(CNc4ccccc4F)cc(=O)n3[nH]2)cc1 ?
FECH block: active

What do the screens show for `Cc1cccc(-n2c(CN3CCN(S(=O)(=O)c4ccc(C)cc4C)CC3)nc3cccnc32)c1`?
FECH block: inactive

How did C=CCNc1nc(Nc2ccc(F)cc2)c2cnn(-c3ccccc3)c2n1 do in these assays?
FECH block: inactive

Results for COc1cccc(CNC(=O)CSc2cc(Oc3cc(C)cc(C)c3)ncn2)c1OC ?
FECH block: active

How did NS(=O)(=O)c1ccc(NC(=O)c2ccc(-c3nc(-c4cccc(F)c4)no3)cc2)cc1 do in these assays?
FECH block: inactive

Results for Cc1cccc(CN2CCCN(CC(=O)Nc3ccccc3)S2(=O)=O)c1 ?
FECH block: inactive

How did Cc1cccc(CN2CCCN(CC(=O)Nc3ccc(F)cc3)S2(=O)=O)c1 do in these assays?
FECH block: active

How did CN(CC(=O)NCc1ccccc1F)Cc1cccc2ncccc12 do in these assays?
FECH block: inactive

Results for Cc1nc2ccccc2n1CCC(=O)N1CCCn2cncc2C1 ?
FECH block: inactive

How did CN(Cc1cccc(C(=O)Nc2nccs2)c1)Cc1cnccn1 do in these assays?
FECH block: active

What do the screens show for `CCC(=O)Nc1nc2n(n1)C(c1ccccc1)C=C(c1ccccc1)N2` (stereo not drawn)?
FECH block: active

Results for CC(C)CCNC(=O)c1[nH]cnc1C(=O)NC(c1ccccc1)c1ccccc1 ?
FECH block: inactive

How did Cc1ccc(NCc2nc3nc(C(C)C)cc(=O)n3[nH]2)cc1Cl do in these assays?
FECH block: active

How did COc1cccc(-c2cc(N3CCN(S(=O)(=O)c4cc(OC)ccc4OC)CC3)ncn2)c1 do in these assays?
FECH block: active

What do the screens show for `COc1ccc(NC(=O)CN2CCCN(Cc3ccccc3)S2(=O)=O)c(OC)c1`?
FECH block: inactive

Results for Cc1cc(C)n2nc(CN(C(=O)c3ccccc3)c3ccc(Cl)cc3)nc2n1 ?
FECH block: inactive

Results for CC(C)Nc1cc(N2CCN(Cc3ccnc(C(C)C)n3)CC2)ncn1 ?
FECH block: inactive

Results for O=C(C1COCCN1)N1CCOc2c(O)cc(-c3cccc(Cl)c3)cc2C1 (stereo not drawn) ?
FECH block: inactive

How did CCOc1c(Nc2cc(OC)ccc2OC)c(=O)c1=O do in these assays?
FECH block: inactive

Results for CCCC(=O)Nc1cc(C)nn1-c1ncnc2c1cnn2-c1ccc(F)cc1 ?
FECH block: inactive

What do the screens show for `CCOCCCNC(=O)C1c2c(n(C)c3ccccc23)SCC(=O)N1c1cccc(Cl)c1` (stereo not drawn)?
FECH block: inactive

Results for c1ccc(CCCN2CCCC3(CCNC3)C2)cc1 (stereo not drawn) ?
FECH block: inactive

How did COc1cccc(NC(=O)CN2CCN(Cc3ccc(C)cc3)S2(=O)=O)c1 do in these assays?
FECH block: active

Results for Cc1ccc(-n2c(CN3CCN(S(=O)(=O)c4ccc(CC(C)C)cc4)CC3)nc3cccnc32)cc1 ?
FECH block: inactive

How did COc1ccc(-c2ncc3c(=O)n(Cc4cccc(OC)c4)c(=O)n(C)c3n2)cc1 do in these assays?
FECH block: inactive

What do the screens show for `CCC1CN(C(=O)CCC2=NNC(=O)CC2)CCC(=O)N1Cc1ccccc1` (stereo not drawn)?
FECH block: inactive

How did CCc1c(C)nc2ncnn2c1Sc1ccc(NC(=O)Nc2ccc(C)c(C)c2)cc1 do in these assays?
FECH block: inactive

Results for CC(C)(CN1CCCCC1)NC(=O)c1cc(COc2ccccc2)[nH]n1 ?
FECH block: inactive

What do the screens show for `CCCc1nc(C(=O)N2CCCC3(C2)C(=O)N(C)c2ccccc23)cs1` (stereo not drawn)?
FECH block: inactive

What do the screens show for `CCOc1ccc(NC(=O)CN2CCCN(Cc3cccc(Cl)c3)S2(=O)=O)cc1`?
FECH block: active

Results for Cc1cc(C)c(CN2CCCN(Cc3ccccc3)S2(=O)=O)c(C)c1 ?
FECH block: active

What do the screens show for `CC(=O)NCCn1ccnc1-c1ccc(Cl)c(Cl)c1`?
FECH block: inactive

How did COC(=O)c1cccc(C2CC(=O)Nc3c2cnn3CC2CCCCC2)n1 (stereo not drawn) do in these assays?
FECH block: inactive

Results for Cc1ccc(NC(=O)Cn2nc(N3CCN(c4ccc(F)cc4)CC3)ccc2=O)c(C)c1 ?
FECH block: inactive

Source: PubChem BioAssay
